Measured values: ChEMBL document CHEMBL1961873, “Compounds: GSK PKIS; Assays: Nanosyn kinase panel” (2012)
Several values for one entry are separate records, joined by “and”; a condition that tells them apart may be missing. Identical values can stand only once.

How the values were obtained:
[1] = molecular target: T1, Aurora kinase A (Homo sapiens) (UniProt O14965); details: at 1 µM;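 further: values are mean percent inhibition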
T1 sequence (whole entry): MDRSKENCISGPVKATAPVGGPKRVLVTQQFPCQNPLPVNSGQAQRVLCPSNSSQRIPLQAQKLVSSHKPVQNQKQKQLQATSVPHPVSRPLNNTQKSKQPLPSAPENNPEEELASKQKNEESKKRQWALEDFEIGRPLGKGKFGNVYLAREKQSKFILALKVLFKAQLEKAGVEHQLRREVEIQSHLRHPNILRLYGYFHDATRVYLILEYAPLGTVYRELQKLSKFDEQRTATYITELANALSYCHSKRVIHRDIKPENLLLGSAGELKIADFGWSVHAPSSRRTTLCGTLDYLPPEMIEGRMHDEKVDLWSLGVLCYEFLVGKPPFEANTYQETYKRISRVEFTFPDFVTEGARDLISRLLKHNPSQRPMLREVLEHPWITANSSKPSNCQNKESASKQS

[2] = molecular target: Aurora kinase B (Homo sapiens) (UniProt Q96GD4); details: at 0.1 µM
[3] = molecular target: Aurora kinase B (Homo sapiens) (UniProt Q96GD4); details: at 1 µM
[4] = molecular target: T2, Aurora kinase C (Homo sapiens) (UniProt Q9UQB9); details: at 0.1 µM
T2 sequence (whole entry): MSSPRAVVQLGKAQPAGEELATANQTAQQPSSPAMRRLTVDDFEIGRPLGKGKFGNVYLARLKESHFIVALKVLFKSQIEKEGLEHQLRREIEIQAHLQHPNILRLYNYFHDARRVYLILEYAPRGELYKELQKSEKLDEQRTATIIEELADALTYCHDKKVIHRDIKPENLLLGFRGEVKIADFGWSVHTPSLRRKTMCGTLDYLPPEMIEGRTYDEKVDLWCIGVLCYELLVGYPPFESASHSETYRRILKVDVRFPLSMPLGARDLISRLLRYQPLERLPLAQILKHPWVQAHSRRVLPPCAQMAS

[5] = molecular target: T2, Aurora kinase C (Homo sapiens); details: at 1 µM
[6] = molecular target: Serine/threonine-protein kinase 10 (Homo sapiens) (UniProt O94804); details: at 0.1 µM
[7] = molecular target: Serine/threonine-protein kinase 10 (Homo sapiens) (UniProt O94804); details: at 1 µM
[8] = molecular target: T3, Mitogen-activated protein kinase kinase kinase kinase 2 (Homo sapiens) (UniProt Q12851); details: at 0.1 µM
T3 sequence (whole entry): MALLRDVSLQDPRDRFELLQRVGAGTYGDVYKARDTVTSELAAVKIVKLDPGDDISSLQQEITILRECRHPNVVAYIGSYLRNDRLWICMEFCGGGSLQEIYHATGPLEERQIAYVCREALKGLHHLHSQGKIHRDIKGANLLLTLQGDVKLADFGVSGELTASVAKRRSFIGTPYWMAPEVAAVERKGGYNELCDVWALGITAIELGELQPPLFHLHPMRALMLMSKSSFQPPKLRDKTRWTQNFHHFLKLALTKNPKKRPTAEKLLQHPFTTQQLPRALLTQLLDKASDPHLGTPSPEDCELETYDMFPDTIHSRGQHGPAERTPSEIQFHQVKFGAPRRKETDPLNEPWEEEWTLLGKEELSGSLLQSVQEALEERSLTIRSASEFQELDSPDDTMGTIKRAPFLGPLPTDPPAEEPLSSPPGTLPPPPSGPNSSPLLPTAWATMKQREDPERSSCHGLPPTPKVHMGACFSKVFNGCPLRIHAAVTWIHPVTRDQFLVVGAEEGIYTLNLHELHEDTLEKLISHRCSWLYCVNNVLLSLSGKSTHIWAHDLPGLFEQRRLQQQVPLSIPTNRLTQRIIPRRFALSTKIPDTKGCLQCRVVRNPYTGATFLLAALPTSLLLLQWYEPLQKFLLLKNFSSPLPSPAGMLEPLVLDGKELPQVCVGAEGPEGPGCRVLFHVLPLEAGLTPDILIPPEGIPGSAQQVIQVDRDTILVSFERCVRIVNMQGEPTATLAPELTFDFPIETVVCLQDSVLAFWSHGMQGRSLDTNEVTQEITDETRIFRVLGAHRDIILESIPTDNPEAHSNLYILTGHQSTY

[9] = molecular target: T3, Mitogen-activated protein kinase kinase kinase kinase 2 (Homo sapiens); details: at 1 µM
[10] = molecular target: Mitogen-activated protein kinase kinase kinase kinase 4 (Homo sapiens) (UniProt O95819); details: at 0.1 µM
[11] = molecular target: Mitogen-activated protein kinase kinase kinase kinase 4 (Homo sapiens) (UniProt O95819); details: at 1 µM
[12] = molecular target: Dual specificity mitogen-activated protein kinase kinase 1 (Homo sapiens) (UniProt Q02750); details: at 0.1 µM
[13] = molecular target: Dual specificity mitogen-activated protein kinase kinase 1 (Homo sapiens) (UniProt Q02750); details: at 1 µM
[14] = molecular target: Misshapen-like kinase 1 (Homo sapiens) (UniProt Q8N4C8); details: at 0.1 µM
[15] = molecular target: Misshapen-like kinase 1 (Homo sapiens) (UniProt Q8N4C8); details: at 1 µM
[16] = molecular target: T4, Serine/threonine-protein kinase 4 (Homo sapiens) (UniProt Q13043); details: at 0.1 µM
T4 sequence (whole entry): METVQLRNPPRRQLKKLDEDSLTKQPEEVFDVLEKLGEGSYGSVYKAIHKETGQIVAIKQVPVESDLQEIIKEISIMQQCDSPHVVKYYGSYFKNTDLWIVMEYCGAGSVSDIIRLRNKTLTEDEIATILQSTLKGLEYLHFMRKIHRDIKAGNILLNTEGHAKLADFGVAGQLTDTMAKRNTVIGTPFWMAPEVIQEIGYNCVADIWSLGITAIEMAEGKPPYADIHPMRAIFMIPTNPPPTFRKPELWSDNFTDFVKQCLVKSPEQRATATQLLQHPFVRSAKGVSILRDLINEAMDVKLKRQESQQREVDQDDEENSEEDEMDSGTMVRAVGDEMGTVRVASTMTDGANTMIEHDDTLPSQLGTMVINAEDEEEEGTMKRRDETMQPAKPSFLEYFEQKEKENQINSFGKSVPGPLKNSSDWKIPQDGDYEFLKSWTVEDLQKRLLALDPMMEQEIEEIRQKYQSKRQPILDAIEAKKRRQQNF

[17] = molecular target: T4, Serine/threonine-protein kinase 4 (Homo sapiens); details: at 1 µM
[18] = molecular target: T5, Serine/threonine-protein kinase 3 (Homo sapiens) (UniProt Q13188); details: at 0.1 µM
T5 sequence (whole entry): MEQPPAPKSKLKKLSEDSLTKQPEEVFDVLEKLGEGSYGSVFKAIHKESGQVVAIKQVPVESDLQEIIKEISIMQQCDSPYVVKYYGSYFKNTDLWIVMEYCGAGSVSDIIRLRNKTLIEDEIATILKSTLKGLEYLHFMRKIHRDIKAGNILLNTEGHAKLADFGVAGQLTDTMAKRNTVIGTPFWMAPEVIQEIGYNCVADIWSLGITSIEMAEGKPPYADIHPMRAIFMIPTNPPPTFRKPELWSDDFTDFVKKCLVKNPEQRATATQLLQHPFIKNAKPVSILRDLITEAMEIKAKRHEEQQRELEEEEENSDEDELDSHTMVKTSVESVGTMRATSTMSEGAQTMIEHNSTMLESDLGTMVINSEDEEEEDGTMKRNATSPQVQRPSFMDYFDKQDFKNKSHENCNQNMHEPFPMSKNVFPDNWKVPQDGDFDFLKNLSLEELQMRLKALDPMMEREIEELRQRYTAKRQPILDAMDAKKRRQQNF

[19] = molecular target: T5, Serine/threonine-protein kinase 3 (Homo sapiens); details: at 1 µM
[20] = molecular target: Serine/threonine-protein kinase 26 (Homo sapiens) (UniProt Q9P289); details: at 0.1 µM
Serine/threonine-protein kinase 26 (Homo sapiens), sequence (Q9P289 2-416 limits assumed): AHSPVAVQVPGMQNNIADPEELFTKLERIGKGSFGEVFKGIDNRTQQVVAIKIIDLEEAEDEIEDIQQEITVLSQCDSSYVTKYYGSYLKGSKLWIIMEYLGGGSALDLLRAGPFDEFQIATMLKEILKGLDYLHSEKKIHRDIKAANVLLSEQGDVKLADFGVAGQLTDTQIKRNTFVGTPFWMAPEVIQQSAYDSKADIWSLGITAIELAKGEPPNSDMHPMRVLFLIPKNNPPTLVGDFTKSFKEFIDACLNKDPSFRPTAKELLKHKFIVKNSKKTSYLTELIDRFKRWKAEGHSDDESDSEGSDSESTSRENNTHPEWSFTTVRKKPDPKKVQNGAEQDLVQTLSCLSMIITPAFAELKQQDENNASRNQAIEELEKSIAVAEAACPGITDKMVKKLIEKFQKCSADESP

Serine/threonine-protein kinase 10 (Homo sapiens), sequence (O94804 whole entry, looked up): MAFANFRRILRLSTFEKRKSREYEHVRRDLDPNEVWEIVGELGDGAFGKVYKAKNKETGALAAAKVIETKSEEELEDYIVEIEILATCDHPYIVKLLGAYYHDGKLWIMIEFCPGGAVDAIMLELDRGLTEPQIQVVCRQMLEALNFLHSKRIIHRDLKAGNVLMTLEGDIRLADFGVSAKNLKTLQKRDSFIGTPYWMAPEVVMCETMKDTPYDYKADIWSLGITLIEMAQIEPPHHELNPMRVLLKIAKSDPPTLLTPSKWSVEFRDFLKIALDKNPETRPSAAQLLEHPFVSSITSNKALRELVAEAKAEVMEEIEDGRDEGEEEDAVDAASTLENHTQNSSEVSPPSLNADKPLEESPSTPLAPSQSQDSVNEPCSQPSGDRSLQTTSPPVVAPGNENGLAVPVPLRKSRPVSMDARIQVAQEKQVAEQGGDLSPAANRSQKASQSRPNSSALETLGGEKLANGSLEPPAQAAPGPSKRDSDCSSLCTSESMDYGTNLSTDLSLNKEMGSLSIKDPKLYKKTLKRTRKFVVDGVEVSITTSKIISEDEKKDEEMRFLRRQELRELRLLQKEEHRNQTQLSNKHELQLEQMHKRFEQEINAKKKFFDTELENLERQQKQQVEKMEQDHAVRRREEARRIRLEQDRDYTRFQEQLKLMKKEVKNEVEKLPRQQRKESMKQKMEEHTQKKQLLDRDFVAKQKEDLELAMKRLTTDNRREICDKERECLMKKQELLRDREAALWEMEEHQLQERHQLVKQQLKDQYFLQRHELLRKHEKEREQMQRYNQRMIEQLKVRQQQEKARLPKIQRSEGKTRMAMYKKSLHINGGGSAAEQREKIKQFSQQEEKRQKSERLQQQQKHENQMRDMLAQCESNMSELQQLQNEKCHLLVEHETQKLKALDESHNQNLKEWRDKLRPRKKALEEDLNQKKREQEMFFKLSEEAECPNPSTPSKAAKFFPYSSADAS
Dual specificity mitogen-activated protein kinase kinase 1 (Homo sapiens), sequence (Q02750 whole entry): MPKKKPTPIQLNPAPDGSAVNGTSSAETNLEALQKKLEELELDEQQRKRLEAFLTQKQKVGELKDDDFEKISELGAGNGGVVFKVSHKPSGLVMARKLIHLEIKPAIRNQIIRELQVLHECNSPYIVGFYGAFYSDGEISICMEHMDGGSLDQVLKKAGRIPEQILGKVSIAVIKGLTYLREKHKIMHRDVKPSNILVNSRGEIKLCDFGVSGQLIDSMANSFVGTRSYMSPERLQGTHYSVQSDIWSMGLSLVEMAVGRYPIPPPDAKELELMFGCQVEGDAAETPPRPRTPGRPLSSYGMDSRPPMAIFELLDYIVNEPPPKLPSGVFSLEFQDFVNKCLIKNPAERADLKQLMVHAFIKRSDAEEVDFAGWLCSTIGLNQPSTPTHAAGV
Mitogen-activated protein kinase kinase kinase kinase 4 (Homo sapiens), sequence (O95819 2-1239 limits assumed): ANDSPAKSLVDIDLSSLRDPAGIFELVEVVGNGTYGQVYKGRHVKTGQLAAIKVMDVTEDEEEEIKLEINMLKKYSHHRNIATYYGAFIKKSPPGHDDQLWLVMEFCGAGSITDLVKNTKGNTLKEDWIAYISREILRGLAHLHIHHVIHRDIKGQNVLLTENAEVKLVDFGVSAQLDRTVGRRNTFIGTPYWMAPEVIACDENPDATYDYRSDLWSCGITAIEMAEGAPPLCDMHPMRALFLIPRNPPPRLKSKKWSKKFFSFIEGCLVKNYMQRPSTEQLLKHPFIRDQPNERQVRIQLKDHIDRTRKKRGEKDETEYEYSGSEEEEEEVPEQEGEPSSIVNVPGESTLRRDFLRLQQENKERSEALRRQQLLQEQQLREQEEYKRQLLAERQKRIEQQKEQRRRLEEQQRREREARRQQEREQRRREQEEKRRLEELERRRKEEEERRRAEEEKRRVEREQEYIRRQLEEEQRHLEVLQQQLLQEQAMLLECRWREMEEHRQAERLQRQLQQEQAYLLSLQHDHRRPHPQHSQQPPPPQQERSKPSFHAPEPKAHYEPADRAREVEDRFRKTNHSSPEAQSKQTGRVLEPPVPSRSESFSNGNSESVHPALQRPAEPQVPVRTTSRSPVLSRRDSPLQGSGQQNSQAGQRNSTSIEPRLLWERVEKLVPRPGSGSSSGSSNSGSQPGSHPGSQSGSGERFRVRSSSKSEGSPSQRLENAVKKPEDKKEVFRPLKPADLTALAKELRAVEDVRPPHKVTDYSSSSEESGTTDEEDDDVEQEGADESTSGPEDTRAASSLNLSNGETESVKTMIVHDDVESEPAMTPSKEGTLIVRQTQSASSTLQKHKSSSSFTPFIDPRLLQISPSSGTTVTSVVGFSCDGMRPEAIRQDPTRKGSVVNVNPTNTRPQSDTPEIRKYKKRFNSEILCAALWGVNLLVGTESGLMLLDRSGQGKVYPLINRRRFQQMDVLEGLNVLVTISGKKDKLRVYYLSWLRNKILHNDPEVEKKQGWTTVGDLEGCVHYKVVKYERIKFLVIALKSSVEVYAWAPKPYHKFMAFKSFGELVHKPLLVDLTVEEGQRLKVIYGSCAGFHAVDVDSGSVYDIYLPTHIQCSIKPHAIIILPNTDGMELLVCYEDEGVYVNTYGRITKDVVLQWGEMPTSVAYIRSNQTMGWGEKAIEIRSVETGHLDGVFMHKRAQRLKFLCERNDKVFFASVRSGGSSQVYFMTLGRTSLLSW
Aurora kinase B (Homo sapiens), sequence (Q96GD4 whole entry): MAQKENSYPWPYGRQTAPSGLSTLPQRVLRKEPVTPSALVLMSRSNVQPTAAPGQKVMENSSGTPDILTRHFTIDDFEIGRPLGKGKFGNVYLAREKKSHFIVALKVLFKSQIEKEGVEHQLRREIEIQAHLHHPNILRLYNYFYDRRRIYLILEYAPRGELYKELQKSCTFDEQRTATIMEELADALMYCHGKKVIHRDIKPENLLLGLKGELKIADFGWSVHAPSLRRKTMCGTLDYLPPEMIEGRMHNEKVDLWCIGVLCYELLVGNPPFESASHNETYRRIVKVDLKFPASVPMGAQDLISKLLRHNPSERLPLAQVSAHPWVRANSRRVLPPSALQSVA
Misshapen-like kinase 1 (Homo sapiens), sequence (Q8N4C8 whole entry, looked up): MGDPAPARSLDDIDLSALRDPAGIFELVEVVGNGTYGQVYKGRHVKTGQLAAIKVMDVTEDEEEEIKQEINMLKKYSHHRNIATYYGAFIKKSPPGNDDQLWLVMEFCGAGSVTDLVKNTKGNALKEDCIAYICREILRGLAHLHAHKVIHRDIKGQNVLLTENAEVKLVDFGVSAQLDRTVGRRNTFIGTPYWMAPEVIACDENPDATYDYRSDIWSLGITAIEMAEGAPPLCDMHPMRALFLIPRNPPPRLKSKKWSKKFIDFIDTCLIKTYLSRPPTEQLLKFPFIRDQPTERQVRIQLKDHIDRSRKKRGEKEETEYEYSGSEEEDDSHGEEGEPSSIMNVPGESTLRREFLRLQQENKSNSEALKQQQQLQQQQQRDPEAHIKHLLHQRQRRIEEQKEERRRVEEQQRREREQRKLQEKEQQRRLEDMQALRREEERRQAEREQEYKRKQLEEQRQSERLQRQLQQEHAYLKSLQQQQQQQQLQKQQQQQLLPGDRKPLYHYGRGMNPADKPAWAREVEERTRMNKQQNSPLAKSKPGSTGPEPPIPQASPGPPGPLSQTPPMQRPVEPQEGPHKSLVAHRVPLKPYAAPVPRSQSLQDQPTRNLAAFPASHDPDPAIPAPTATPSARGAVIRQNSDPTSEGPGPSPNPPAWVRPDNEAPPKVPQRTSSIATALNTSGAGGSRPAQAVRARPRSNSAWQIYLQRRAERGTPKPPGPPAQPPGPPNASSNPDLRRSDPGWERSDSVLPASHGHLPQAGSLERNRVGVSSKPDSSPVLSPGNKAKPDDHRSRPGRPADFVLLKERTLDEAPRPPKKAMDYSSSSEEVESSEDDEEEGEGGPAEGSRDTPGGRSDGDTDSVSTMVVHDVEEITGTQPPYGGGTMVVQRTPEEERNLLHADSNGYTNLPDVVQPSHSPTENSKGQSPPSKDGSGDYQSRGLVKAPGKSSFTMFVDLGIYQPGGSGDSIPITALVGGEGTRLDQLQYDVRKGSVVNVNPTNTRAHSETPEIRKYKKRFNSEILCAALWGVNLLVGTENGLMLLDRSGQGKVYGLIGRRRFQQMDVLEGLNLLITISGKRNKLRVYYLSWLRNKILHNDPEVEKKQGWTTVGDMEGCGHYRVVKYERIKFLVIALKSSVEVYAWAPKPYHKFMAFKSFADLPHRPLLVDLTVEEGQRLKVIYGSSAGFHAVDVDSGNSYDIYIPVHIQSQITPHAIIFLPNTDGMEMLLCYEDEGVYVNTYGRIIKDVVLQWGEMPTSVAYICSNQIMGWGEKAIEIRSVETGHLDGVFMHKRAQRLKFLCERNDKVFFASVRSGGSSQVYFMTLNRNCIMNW

SMILES	inhibition [1]	inhibition [2]	inhibition [3]	inhibition [4]	inhibition [5]	inhibition [6]	inhibition [7]	inhibition [8]	inhibition [9]	inhibition [10]	inhibition [11]	inhibition [12]	inhibition [13]	inhibition [14]	inhibition [15]	inhibition [16]	inhibition [17]	inhibition [18]	inhibition [19]	inhibition [20]
NS(=O)(=O)c1ccc(N/N=C2\C(=O)Nc3ccc(C(=O)NCc4ccncc4)cc32)cc1	54.9%	3.41%	11%	1.92%	14.6%	4.56%	9.47%	0.75%	4.07%	11.2%	46.5%	15.6%	57.6%	9.67%	39.4%	36.8%	76.1%	31.2%	72%	0.05%
COc1cc(Nc2ncc(-c3ccccc3)o2)cc(OC)c1	30.3%	5%	19.7%	3.27%	29.6%	8.54%	12.9%	0.95%	7.2%	7.08%	18.8%	4.41%	3.91%	8.63%	19.5%	3.72%	6.2%	6.11%	6.9%	-1.04%
Cc1c2ccc(N(C)c3ccnc(Nc4cccc(S(N)(=O)=O)c4)n3)cc2nn1C	72.2%	12.5%	54.2%	15.8%	81.6%	23.4%	64.4%	7.77%	41%	11.1%	55.2%	6.31%	10.7%	12.8%	55.3%	6.6%	8.01%	5.78%	7.64%	-1.28%
O=C(Nc1n[nH]c2nnc(-c3cccnc3)cc12)C1CC1	0.07%	0.12%	3.67%	-1.84%	3.75%	-0.21%	0.78%	0.63%	1.06%	3.78%	20.3%	0.74%	3.42%	1.29%	13.1%	-0.95%	-0.48%	-2.99%	-0.37%	0.94%
Nc1nonc1-c1nc2cnccc2n1C1CC1	10.7% and -0.07%	5.82% and -0.78%	11.3% and 1.86%	4.22% and -3.73%	11.6% and -0.49%	7.02% and 3.14%	15.1% and 14.1%	3.53% and 3.38%	14.3% and 12.8%	11.1% and 7.77%	39.8% and 40%	3% and 3.58%	6.15% and 7.11%	9.13% and 8.38%	30.2% and 28.1%	6.61% and 2.32%	23.1% and 15.3%	6.77% and 2.58%	17.9% and 12.6%	-0.67% and -1.23%
CS(=O)(=O)Nc1ccc(-c2cc(-c3ccccc3)cc(C(N)=O)c2N)cc1	1.71%	1.93%	5.23%	0.13%	4.66%	2.01%	4.84%	-1.83%	1.34%	3.1%	16.6%	3.57%	2.74%	0.77%	10.4%	0.24%	0.83%	-1.12%	-0.76%	-1.2%
COc1cccc(-n2ncc3c(N/N=C/c4ccc(C(=O)NCCN(C)C)cc4)ncnc32)c1	62.7%	7.23%	38.6%	5.58%	57%	23%	61.2%	3.89%	21.8%	31.3%	78.1%	2.77%	4.04%	23.1%	64.8%	4.6%	10.1%	4.33%	6.3%	-1.8%
CCCNc1cccc(-n2ncc3c(N/N=C/c4ccncc4)ncnc32)c1	70.7%	14.3%	43.8%	17%	58.5%	6.3%	28.4%	1.16%	3.57%	9.69%	44.1%	1.7%	2.07%	5.44%	35.9%	4.12%	12.3%	5.92%	9.89%	1.77%
